Results on 17 compounds are retold here after PubChem BioAssay (Tox21).

Structures are written as SMILES. Results filed as inconclusive are left out. Values without a mark were called inactive. Calls of active or inactive are those of the source. Unless noted, the call rests on the fitted dose curve; in most records, active means well fitted curve in the direction sought with a large enough effect in the repeat runs; inconclusive means weak or mixed curves; inactive means no such curve, though single readings can be large; an effect the other way counts as inactive or inconclusive.

In test [1] the target is Peroxisome proliferator-activated receptor delta (Homo sapiens) (UniProt Q03181). In words: qHTS assay to identify small molecule agonists of the peroxisome proliferator-activated receptor delta (PPARd) signaling pathway (AID 743212; calls by dose curve; further: on the % scale 0 is the no-effect control and ±100 the full control effect). The essentials: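 Tox21 library screened in GeneBLAzer PPARd UAS-bla HEK293H cells. After compound treatment at 37 C, a FRET-based beta-lactamase substrate was applied for 2 h and fluorescence recorded.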
Chain of Peroxisome proliferator-activated receptor delta (Homo sapiens) (Q03181 whole entry, looked up): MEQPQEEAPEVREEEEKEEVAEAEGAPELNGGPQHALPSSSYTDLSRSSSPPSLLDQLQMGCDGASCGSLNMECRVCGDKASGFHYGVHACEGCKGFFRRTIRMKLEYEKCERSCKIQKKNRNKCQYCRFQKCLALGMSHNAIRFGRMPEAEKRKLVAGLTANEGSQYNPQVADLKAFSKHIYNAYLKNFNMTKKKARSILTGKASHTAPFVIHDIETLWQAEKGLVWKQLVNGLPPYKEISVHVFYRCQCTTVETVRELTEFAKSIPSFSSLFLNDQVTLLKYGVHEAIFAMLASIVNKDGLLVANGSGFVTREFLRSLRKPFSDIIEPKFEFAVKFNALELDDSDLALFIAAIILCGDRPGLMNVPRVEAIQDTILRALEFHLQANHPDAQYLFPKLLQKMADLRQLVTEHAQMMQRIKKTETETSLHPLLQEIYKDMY
In general terms: In qHTS, concentration-response curves come from the screen itself.

Test [2] can be described thus: qHTS assay to identify small molecule agonists of the AP-1 signaling pathway - cell viability counter screen (AID 1159525; calls by dose curve; further: nearly all actives have a fitted effect of over 55% in size). The essentials:
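Same-well cytotoxicity counter screen of the Tox21 10K library in ME-180 cells. The readout is ATP-dependent luminescence after 5 h compound treatment. Data are normalised to DMSO and tetra n-octyl ammonium bromide controls.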

Test [3] is described as follows: qHTS assay to identify small molecule agonists of the AP-1 signaling pathway (AID 1159526; calls by dose curve; further: on the % scale 0 is the no-effect control and ±100 the full control effect).
Test [4] in a line: qHTS assay to identify small molecule antagonists of the retinoic acid receptor (RAR) signaling pathway (AID 1159552; further: on the % scale 0 is the no-effect control and ±100 the full control effect; nearly all actives have a fitted effect of over 50% in size). The essentials: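 Luminescence from a RARE luciferase reporter in C3RL4 cells served as read-out. Cells received compounds together with 1 uM final retinol and incubated 6 hr at 37 C before detection reagent was added for 30 min at room temperature.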
Test [5] in a line: qHTS assay to identify small molecule agonists of the peroxisome proliferator-activated receptor delta (PPARd) signaling pathway - cell viability counter screen (AID 743211). Further: nearly all actives have a fitted effect of over 55% in size. Further: potency means the concentration at half of the fitted maximal effect. The gist of the method: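 Read-out: CellTiter-Glo luminescence, 30 min RT, measured in the same wells as the beta-lactamase reporter. Cells: GeneBLAzer PPAR delta UAS-bla HEK293H, 3000 cells/well, compound exposure 17 h at 37C.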

The nature of test [6]: qHTS assay to identify small molecule antagonists of the peroxisome proliferator-activated receptor delta (PPARd) signaling pathway - cell viability counter screen (AID 743213). Further: on the % scale 0 is the no-effect control and ±100 the full control effect; nearly all actives have a fitted effect of over 50% in size. The essentials:
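PPARd-bla HEK293H cells were treated with compounds plus agonist L165041 (300 nM final) for 17 h at 37 C. Viability was then read in the same wells by CellTiter-Glo luminescence after 30 min at room temperature.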

Test [7] addresses Bile acid receptor (Homo sapiens) (UniProt Q96RI1). Nature of the test: qHTS assay to identify small molecule antagonists of the farnesoid-X-receptor (FXR) signaling pathway (AID 743217; active means well fitted inhibition curve with a large enough effect in the signal ratio in the repeat runs, not every such curve was filed as active; the % refers to the signal ratio; further: on the % scale 0 is the no-effect control and ±100 the full control effect). The essentials:
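Read-out: beta-lactamase FRET fluorescence (LiveBLAzer B/G substrate, 2 h, room temperature) in GeneBLAzer FXR-UAS-bla HEK 293T cells. Compounds were co-dosed with 50 uM chenodeoxycholic acid (final) and incubated 16 h at 37 °C.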

The nature of test [8]: qHTS assay to identify small molecule agonists of the farnesoid-X-receptor (FXR) signaling pathway - cell viability counter screen (AID 743218). Further: nearly all actives have a fitted effect of over 45% in size. Further: potency means the concentration at half of the fitted maximal effect. The essentials:
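Luminescence from CellTiter-Glo, read after 30 min at RT, reports viability of GeneBLAzer FXR-UAS-bla HEK 293T cells treated 16 h with compounds in the wells used for the beta-lactamase reporter.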

Test [9] addresses Bile acid receptor (Homo sapiens) (UniProt Q96RI1). In words: qHTS assay to identify small molecule agonists of the farnesoid-X-receptor (FXR) signaling pathway (AID 743220; active means well fitted activation curve with a large enough effect in the signal ratio in the repeat runs, not every such curve was filed as active; the % refers to the signal ratio; further: on the % scale 0 is the no-effect control and ±100 the full control effect). The gist of the method: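 FXR-UAS-bla HEK 293T cells carrying a UAS-driven beta-lactamase reporter were plated for 5 h at 37C/5% CO2, then exposed to DMSO-dissolved Tox21 10K compounds for 16 h at 37C. A LiveBLAzer B/G FRET substrate was loaded for 2 h at room temperature before fluorescence reading.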

Test [10] in a line: qHTS assay to identify small molecule antagonists of the farnesoid-X-receptor (FXR) signaling pathway - cell viability counter screen (AID 743221; active means well fitted cell-killing curve with a large enough effect in the repeat runs, not every such curve was filed as active; further: on the % scale 0 is the no-effect control and ±100 the full control effect; nearly all actives have a fitted effect of over 50% in size). The essentials: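 HEK 293T FXR-bla cells, 5 h pre-incubation; compound + CDCA 50 uM final, 16 h, 37 C; beta-lactamase FRET read first, then CellTiter-Glo luminescence, 30 min RT.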
Test [11] can be described thus: qHTS assay to identify small molecule agonists of the vitamin D receptor (VDR) signaling pathway - cell viability counter screen (AID 743224). Further: nearly all actives have a fitted effect of over 50% in size. Further: potency means the concentration at half of the fitted maximal effect. The gist of the method:
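Cytotoxicity counter screen: VDR-bla cells, 16 h compound exposure at 37C, 5% CO2; CellTiter-Glo luminescence, 30 min RT, same wells as bla read.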

Test [12] is described as follows: qHTS assay to identify small molecule antagonists of the retinoid-related orphan receptor gamma (ROR-gamma) signaling pathway - cell viability counter screen (AID 1159520). Further: nearly all actives have a fitted effect of over 50% in size. Further: potency means the concentration at half of the fitted maximal effect. The essentials:
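Tet-on ROR gamma CHO cells were given compounds for 2 hr, then doxycycline hyclate at 1 uM final, and incubated 16 hr at 37 C. Viability was measured as ATP content by CellTiter-Glo luminescence.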

In test [13] the target is Retinoic acid receptor RXR-alpha (Homo sapiens) (UniProt P19793). Nature of the test: qHTS assay to identify small molecule agonists of the RXR signaling pathway (AID 1159527; calls by dose curve; further: nearly all actives have a fitted effect of over 35% in size; further: potency means the concentration at half of the fitted maximal effect). The essentials: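 Agonist mode; 9-cis retinoic acid positive control. HEK 293T UAS-bla reporter cells, 2% charcoal-stripped FBS, 16 hr compound exposure at 37 C/5% CO2. LiveBLAzer B/G FRET substrate 2 hr RT; ex 405, em 460/530 nm.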
Chain of Retinoic acid receptor RXR-alpha (Homo sapiens) (P19793 whole entry, looked up): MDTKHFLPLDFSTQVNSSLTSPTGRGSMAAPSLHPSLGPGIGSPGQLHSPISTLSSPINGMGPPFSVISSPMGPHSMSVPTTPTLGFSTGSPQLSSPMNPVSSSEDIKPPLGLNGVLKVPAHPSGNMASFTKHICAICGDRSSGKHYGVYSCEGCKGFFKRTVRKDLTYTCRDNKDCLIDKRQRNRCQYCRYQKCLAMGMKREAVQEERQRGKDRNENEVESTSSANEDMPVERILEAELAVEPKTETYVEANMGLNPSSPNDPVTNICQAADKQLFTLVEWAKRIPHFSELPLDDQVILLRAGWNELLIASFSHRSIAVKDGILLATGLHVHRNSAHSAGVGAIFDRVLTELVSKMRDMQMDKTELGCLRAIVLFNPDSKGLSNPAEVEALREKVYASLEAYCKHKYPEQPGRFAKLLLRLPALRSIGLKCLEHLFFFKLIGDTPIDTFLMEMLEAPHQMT

The nature of test [14]: qHTS assay to identify small molecule antagonists of the retinoid acid receptor (RAR) signaling pathway - cell viability counter screen (AID 1159551). Further: nearly all actives have a fitted effect of over 35% in size. Further: potency means the concentration at half of the fitted maximal effect. The gist of the method:
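C3RL4 RARE-luciferase line; cpds + retinol 1 uM final, 6 h, 37 C/5% CO2; CellTiter-Glo ATP luminescence, 30 min RT.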

Test [15] deals with Nuclear receptor ROR-gamma (Homo sapiens) (UniProt P51449). Nature of the test: qHTS assay to identify small molecule antagonists of the retinoid-related orphan receptor gamma (ROR-gamma) signaling pathway (AID 1159521; further: nearly all actives have a fitted effect of over 50% in size; further: potency means the concentration at half of the fitted maximal effect). The essentials: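 Luminescence readout (ONE-Glo, 30 min RT) after 16 h doxycycline induction; loss of signal scored as antagonism. CHO cells with TET-inducible RORγ and RORE-LUC reporter; compounds added 2 h before 1 uM final doxycycline.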

The target of test [16] is Peroxisome proliferator-activated receptor delta (Homo sapiens) (UniProt Q03181). In words: qHTS assay to identify small molecule antagonists of the peroxisome proliferator-activated receptor delta (PPARd) signaling pathway (AID 743215; active means well fitted inhibition curve with a large enough effect in the signal ratio in the repeat runs, not every such curve was filed as active; the % refers to the signal ratio). The gist of the method:
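HEK293H GeneBLAzer PPARd UAS-bla reporter cells; cpd + L165041 300 nM final, 17 h 37 C; LiveBLAzer B/G FRET substrate 2 h RT; fluorescence intensity read-out. Antagonist mode.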

The target of test [17] is Vitamin D3 receptor (Homo sapiens) (UniProt P11473). Nature of the test: qHTS assay to identify small molecule agonists of the vitamin D receptor (VDR) signaling pathway (AID 743222; calls by dose curve; further: on the % scale 0 is the no-effect control and ±100 the full control effect). The essentials:
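Beta-lactamase reporter readout (LiveBLAzer B/G FRET, 2 h RT) in VDR-bla cells after 16 h compound treatment at 37C, 5% CO2; cells pre-incubated 4 h before pin transfer of DMSO solutions.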

The target is the same in test [18]. In words: qHTS assay to identify small molecule antagonists of the vitamin D receptor (VDR) signaling pathway (AID 743223; active means well fitted inhibition curve with a large enough effect in the signal ratio in the repeat runs, not every such curve was filed as active; the % refers to the signal ratio; further: on the % scale 0 is the no-effect control and ±100 the full control effect). The essentials:
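Beta-lactamase reporter read-out: FRET substrate fluorescence after 2 h at room temperature, following 16 h exposure of VDR-bla cells to test compound plus 3 nM (final) 1alpha,25-dihydroxyvitamin D3 agonist at 37C.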

Test [19] can be described thus: qHTS assay to identify small molecule agonists of the RXR signaling pathway - cell viability counter screen (AID 1159529). Further: nearly all actives have a fitted effect of over 50% in size. Further: potency means the concentration at half of the fitted maximal effect. The gist of the method: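 Luminescence from CellTiter-Glo (30 min, RT) measured viability in the same wells as the beta-lactamase reporter readout. Cells: GeneBLAzer RXR-alpha HEK 293T, 2% charcoal-stripped FBS. Compound exposure 16 hr, 37 C.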

The nature of test [20]: qHTS assay to identify small molecule antagonists of the vitamin D receptor (VDR) signaling pathway - cell viability counter screen (AID 743225). Further: nearly all actives have a fitted effect of over 50% in size. Further: potency means the concentration at half of the fitted maximal effect. The essentials:
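Viability counter screen run in the same wells as the beta-lactamase reporter assay: HEK 293T VDR-UAS-bla cells, 16 h compound exposure at 37C with 3 nM (final) 1-alpha,25-dihydroxyvitamin D3. CellTiter-Glo luminescence, 30 min, room temperature.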

Chain of Bile acid receptor (Homo sapiens) (Q96RI1 whole entry, looked up): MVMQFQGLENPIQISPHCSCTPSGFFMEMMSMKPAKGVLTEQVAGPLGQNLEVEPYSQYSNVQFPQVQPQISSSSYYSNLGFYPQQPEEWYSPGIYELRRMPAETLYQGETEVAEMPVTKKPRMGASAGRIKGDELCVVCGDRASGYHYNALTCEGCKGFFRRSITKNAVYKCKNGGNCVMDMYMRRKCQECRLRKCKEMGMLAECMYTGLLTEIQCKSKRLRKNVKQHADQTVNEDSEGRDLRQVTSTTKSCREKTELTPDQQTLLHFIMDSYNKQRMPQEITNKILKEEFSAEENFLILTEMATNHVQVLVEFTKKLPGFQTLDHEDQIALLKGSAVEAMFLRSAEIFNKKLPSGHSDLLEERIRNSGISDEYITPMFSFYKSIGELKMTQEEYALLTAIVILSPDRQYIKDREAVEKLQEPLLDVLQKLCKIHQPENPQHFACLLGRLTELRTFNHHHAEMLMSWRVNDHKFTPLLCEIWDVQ
Chain of Vitamin D3 receptor (Homo sapiens) (P11473 whole entry, looked up): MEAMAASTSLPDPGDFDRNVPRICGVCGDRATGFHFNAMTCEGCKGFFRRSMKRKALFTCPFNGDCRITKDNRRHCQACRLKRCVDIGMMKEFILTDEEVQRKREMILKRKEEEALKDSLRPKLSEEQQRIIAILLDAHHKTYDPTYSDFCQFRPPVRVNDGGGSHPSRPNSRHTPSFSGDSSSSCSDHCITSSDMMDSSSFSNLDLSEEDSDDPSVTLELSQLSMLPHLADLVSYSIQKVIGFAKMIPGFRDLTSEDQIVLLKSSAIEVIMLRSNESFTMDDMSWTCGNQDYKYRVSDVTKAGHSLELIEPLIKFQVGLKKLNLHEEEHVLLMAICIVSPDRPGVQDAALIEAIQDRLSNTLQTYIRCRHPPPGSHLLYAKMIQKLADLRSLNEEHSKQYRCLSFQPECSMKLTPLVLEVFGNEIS

Take `CCCOC(=O)c1ccc(O)cc1`: in test [1], the result was inactive. Also, the Potency entry in test [2], in test [3] and in test [4] was “inactive” in each case.

Turning to `Oc1ccc(Cl)cc1C1CCCC1`, the Potency result in test [5], in [6], in test [7], in [8], in test [10] and in test [11] was “inactive” in each case. For the same compound, the Potency result in test [12] and in test [14] was “inactive” throughout. In addition, the result in test [1] and in test [9] was inactive. Moreover, the Potency in test [13] is 11 µM (active).

As to `CCN(CC)c1ccc2c(c1)Oc1cc(N(CC)CC)ccc1C21OC(=O)c2ccccc21`, the Potency entry in test [15], in test [2] and in test [4] was “inactive” in each case. Further, the Potency in [14] is 11.9 µM (active).

On to `CCC(C)(C)c1ccc(CC(C)CN2C[C@@H](C)O[C@@H](C)C2)cc1` (stereo not given in full), for which, in test [5], the Potency is 26.6 µM (active). For the same compound, the compound was classed as inactive in [1] and in test [17]. Moreover, the Potency result in test [6], in test [16], in test [8], in test [10], in test [18] and in test [15] was “inactive” throughout. The Potency result in test [4] is “inactive”.

Turning to `O=S(=O)(c1ccc(OCc2ccccc2)cc1)c1ccccc1O`, the Potency result in test [2] and in [19] was “inactive” throughout.

On to `CCCCC/C=C\C=C\C(=O)OCC`, for which the outcome in test [9] and in [17] was inactive. Moreover, the Potency in test [11] is 40.5 µM (active); in [15], 56.8 µM (active). The Potency result in test [20] and in test [14] was “inactive” throughout.

Turning to `S=C1NC=NC2N=CNC12` (stereo not given), the Potency was 11 µM (active) in [8], 3.09 µM (active) in test [11], 7.77 µM (active) in test [20] and 6.92 µM (active) in test [19]. In addition, the compound was called inactive in test [9] and in test [17]. In addition, the Potency result in test [18], in [2] and in test [3] was “inactive” throughout.

Turning to `CCCCCc1ccc(O)cc1`, the Potency entry in test [15], in test [14] and in test [4] was “inactive” in each case.

With `CC(Cc1ccc(O)c(O)c1)C(C)Cc1ccc(O)c(O)c1` (stereo not given), the Potency entry in test [5], in test [6], in test [8], in [10], in test [11] and in test [20] was “inactive” throughout. Also, the Potency entry in [2], in test [13] and in test [4] was “inactive” each time. Moreover, the call in test [9] and in test [17] was inactive.

For `CCCCCCCCCCCCN1CCCC1=O`, the values for the Potency in test [5] and in test [11] were 54.9 µM (active) and 49 µM (active), respectively. The result in test [1] and in [17] was inactive. Further, the Potency entry in test [15], in test [13], in [14] and in [4] was “inactive” each time.

Consider `c1ccc2cc3c4ccccc4c4ccccc4c3cc2c1`, for which the Potency entry in test [5], in test [6], in [16], in test [8], in test [10] and in [18] was “inactive” in each case. Besides, the Potency result in test [11], in test [20], in test [2], in test [13], in [19] and in test [14] was “inactive” throughout. Besides, the Potency entry in test [4] is “inactive”. Moreover, the outcome in test [1] and in test [17] was inactive.

Turning to `CC/C=C\C/C=C\C/C=C\CCCCCCCC(=O)OC`, the Potency result in test [2], in [3], in test [14] and in [4] was “inactive” each time.

On to `O=C(O)C[C@H](O)C[C@H](O)/C=C/c1c(C2CC2)nc2ccccc2c1-c1ccc(F)cc1`, for which the viability change, negative = cytotoxic in test [2] is 2.51% [at 15.8 µM]. Further, the activation in [3] was 4.12% [at 15.8 µM]; in test [13], -9.56% [at 15.8 µM]. Also, in test [14], the activity change, negative = cytotoxicity was 1.42% [at 19 µM].

Consider `CC(c1cc(C(C)(C)C)cc(C(C)(C)C)c1O)c1cc(C(C)(C)C)cc(C(C)(C)C)c1O`, for which the Potency entry in [2], in test [3] and in [14] was “inactive” throughout. Also, in test [13], the Potency is 3.47 µM (active).

For the compound `c1ccc(C[P+](c2ccccc2)(c2ccccc2)c2ccccc2)cc1`, the Potency in [15] is 24.3 µM (active). The Potency result in test [2], in test [3] and in test [14] was “inactive” throughout.

In the case of `Clc1nc(C(Cl)(Cl)Cl)c(Cl)c(Cl)c1Cl`, the Potency was 34.7 µM (active) in test [5], 49 µM (active) in [11] and 30.6 µM (active) in test [12]. The Potency result in test [6], in test [16], in test [8], in test [20] and in test [2] was “inactive” in each case. The call in test [9] was inactive.

For the compound `CC(C)(C)c1ccc(OC2CCCCC2O)cc1` (stereo not given), the Potency entry in [15] and in [4] was “inactive” throughout.
